The test system of assay [1] is XIP peptide (Xip251-270) binding. In words: small-molecule binders of XIP peptide, primary screen, biochemical, small-molecule microarray, fluorescence 635/667 nm, 0.1 µg/mL protein (AID 1182). As to conditions: fluorescent protein binding, 635 nm, higher = more signal, called active from +8 up or from −8 down.
A further assay concerns XIP peptide (Xip251-270). In words: small-molecule binders of XIP peptide, primary screen, biochemical, small-molecule microarray, fluorescence 635/667 nm, 0.5 µg/mL protein (AID 1183). As to conditions: small-molecule microarray binding, fluorescence 635 nm; higher = more signal.
Assay [2] can be described thus: Plasmodium falciparum growth inhibition, primary screen, strain 3D7, DAPI fluorescence, 100 nL (AID 1184).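 Also: parasites grown inside human red blood cells in medium with human serum.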 To be noted: P. falciparum 3D7 growth, 3 d, higher = more signal.
Assay [3] has as its target Homeobox protein Hox-A13 (Mus musculus) (UniProt Q62424). Briefly: inhibitors of HoxA13-DNA binding, primary screen, biochemical, fluorescence polarization, labeled oligonucleotide (AID 1185). As to conditions: 15 min, higher = more signal, called active from +8 up or from −8 down.
The nature of assay [4]: inhibitors of hydroxyurea-induced Chk1 phosphorylation, primary screen, imaging, HeLa, phospho-Chk1 antibody, percent positive cells (AID 1186). As to conditions: hydroxyurea-induced phospho-Chk1 immunofluorescence imaging, higher = more signal.
The nature of assay [5]: inhibitors of hydroxyurea-induced Chk1 phosphorylation, primary screen, imaging, HeLa, phospho-Chk1 nuclear intensity (AID 1187). As to conditions: hydroxyurea-induced phospho-Chk1 immunofluorescence imaging, higher = more signal.

From PubChem BioAssay come the findings set out here.

Calls of active or inactive are those of the source. Unless noted, no rule for the calls is given here.

Sequence of Homeobox protein Hox-A13 (Mus musculus) (Q62424 whole entry, looked up): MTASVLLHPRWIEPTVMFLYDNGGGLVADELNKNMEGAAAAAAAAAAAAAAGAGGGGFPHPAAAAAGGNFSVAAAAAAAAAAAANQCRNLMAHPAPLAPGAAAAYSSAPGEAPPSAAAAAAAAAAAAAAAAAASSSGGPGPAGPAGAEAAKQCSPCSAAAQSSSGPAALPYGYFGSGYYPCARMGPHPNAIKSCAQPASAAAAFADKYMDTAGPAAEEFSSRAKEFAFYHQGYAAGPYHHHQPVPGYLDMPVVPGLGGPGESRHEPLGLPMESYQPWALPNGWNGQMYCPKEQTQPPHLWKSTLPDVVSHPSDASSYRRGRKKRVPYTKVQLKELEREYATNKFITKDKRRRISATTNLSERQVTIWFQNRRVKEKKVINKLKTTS

Regarding `COc1cc2c(cc1O)C(C)N(Cc1ccc([N+](=O)[O-])o1)CC2` (stereo not drawn), the figures for the composite z-score (in assay [1]; with XIP peptide (Xip251-270)) were 0.563 (inactive) and 0.962, respectively. Moreover, the z-score is -1.2 in assay [2], -6.22 (inactive) in assay [3], 0.0111 (inactive) in assay [4] and 0.264 (inactive) in assay [5].
With `CC(CO)N1C(=O)[C@@H]2[C@H]3C(=O)OCC=C[C@H]3OC23C=CCN(C(C)(C)C)C(=O)[C@@H]13` (stereo partly drawn), the composite z-score in assay [1] was -0.316 (inactive); with XIP peptide (Xip251-270) it was 0.0576. The z-score is 0.293 in assay [2], -5.22 (inactive) in assay [3], 0.0116 (inactive) in assay [4] and -0.602 (inactive) in assay [5].
In the case of `CC(C)(C)OC(=O)CC[C@]1(C(=O)NCc2ccccc2)N=C(c2ccc(OCCCO)cc2)O[C@H]1c1ccccc1CN=[N+]=[N-]`, the composite z-score was 0.333 (inactive) in assay [1] and 0.688 with XIP peptide (Xip251-270). Moreover, the z-score in assay [2] was -2.39; in assay [3], -1.28 (inactive); in assay [4], -0.654 (inactive); in assay [5], -0.865 (inactive).
As for `O=C1O[C@H](c2ccccc2)[C@H](c2ccccc2)N2[C@H]1[C@@H](C(=O)NC[C@H](O)c1ccccc1)[C@]1(C(=O)Nc3ccc(C#CCCO)cc31)[C@H]2c1ccc(OCCO)cc1`, the composite z-score in assay [1] is 1.14 (inactive); in the assay with XIP peptide (Xip251-270), 0.829. For the same compound, the z-score was -0.685 in assay [2], -3.46 (inactive) in assay [3], -0.434 (inactive) in assay [4] and -0.821 (inactive) in assay [5].
Consider `[N-]=[N+]=Nc1ccccc1C[C@]1(C(N)=O)N=C(c2ccc(OCCCO)cc2)O[C@H]1c1ccccc1N=[N+]=[N-]`, for which the values for the composite z-score (in assay [1]; with XIP peptide (Xip251-270)) were 0.635 (inactive) and 0.756, respectively. The z-score is -2.65 in assay [2], -5.32 (inactive) in assay [3], -0.433 (inactive) in assay [4] and -0.683 (inactive) in assay [5].
On to `COC(=O)[C@@]1(Cc2ccc(F)cc2)[C@H]2c3cc(C(=O)N(C)C)n(CCc4ccc(O)c(OC)c4)c3C[C@H]2CN1C(=O)c1ccccc1`, for which the figures for the composite z-score (in assay [1]; in the assay with XIP peptide (Xip251-270)) were -0.327 (inactive) and -0.277, respectively. The z-score in assay [2] was 0.845; in assay [3] it was -0.562 (inactive); in assay [4], -0.47 (inactive); in assay [5], -0.964 (inactive).
Regarding `C=C(/C(=C/C[C@@H](OC(C)=O)c1cccc(OCCO)c1)c1cc(C(=O)OC)ccc1OC)C(C)C`, the values for the composite z-score (in assay [1]; in the assay with XIP peptide (Xip251-270)) were -0.139 (inactive) and 0.567, respectively. The z-score was -3.06 in assay [2], -5.59 (inactive) in assay [3], -0.541 (inactive) in assay [4] and -0.42 (inactive) in assay [5].
As for `COc1ccc(C(O)C2C=CC3C(=O)N(c4ccccc4)C(=O)C3N2Nc2ccc([N+](=O)[O-])cc2)cc1` (stereo not drawn), the composite z-score in assay [1] is 0.584 (inactive); in the assay with XIP peptide (Xip251-270) it was 0.797. The z-score in assay [2] is -0.906; in assay [3], -3.98 (inactive); in assay [4], 0.895 (inactive); in assay [5] it was -0.355 (inactive).
As for `COCCOC(=O)N1C(=O)[C@@]2(c3ccccc31)[C@H](C(=O)N1CCN(c3ncccn3)CC1)[C@H]1C(=O)O[C@H](c3ccccc3)[C@H](c3ccccc3)N1[C@@H]2c1ccc(O)cc1`, the values for the composite z-score (in assay [1]; with XIP peptide (Xip251-270)) were 0.43 (inactive) and 0.854, respectively. Also, the z-score was -1.55 in assay [2], -0.883 (inactive) in assay [3], 0.172 (inactive) in assay [4] and 0.371 (inactive) in assay [5].
As to `O=C1OCCC/C=C\[C@H]2OC34C=CCN(CCN5CCOCC5)C(=O)[C@H]3N(CCCCCCO)C(=O)[C@@H]4C12` (stereo partly drawn), the figures for the composite z-score (in assay [1]; in the assay on XIP peptide (Xip251-270)) were 3.43 (inactive) and 0.299, respectively. Moreover, the z-score in assay [2] is -0.282; in assay [3], -6.22 (inactive); in assay [4], -0.039 (inactive); in assay [5], 0.587 (inactive).
Take `COC(=O)c1c2oc(c1C(=O)OC)C(=O)N(Cc1ccccc1)Cc1cn(nn1)C[C@H](Cc1ccccc1)NC(=O)N[C@H](CO)CC2`: the composite z-score is -0.255 (inactive) in assay [1] and -0.057 in the assay on XIP peptide (Xip251-270). In addition, the z-score was -0.886 in assay [2], -4.5 (inactive) in assay [3], -0.962 (inactive) in assay [4] and -0.745 (inactive) in assay [5].
Take `C=CCC(OC(C)=O)[C@@H]1[C@@H](N(Cc2cc3ccccc3o2)C(=O)c2ccc(-c3ccccc3)cc2)c2cc(OCCCO)ccc2N1C(=O)c1ccc2ccccc2c1` (stereo partly drawn): the composite z-score in assay [1] was -0.252 (inactive); with XIP peptide (Xip251-270), -0.273. The z-score in assay [2] was -1.41; in assay [3], -0.926 (inactive); in assay [4] it was 0.347 (inactive); in assay [5] it was 0.433 (inactive).
As to `CN(C)CCCNC(=O)[C@@]1(C)c2ccccc2C(=O)N(Cc2ccccc2)[C@H]1c1ccc(CO)cc1`, the results for the composite z-score (in assay [1]; in the assay with XIP peptide (Xip251-270)) were -0.328 (inactive) and -0.711, respectively. In addition, the z-score in assay [2] is -0.649; in assay [3], -2.18 (inactive); in assay [4], 0.559 (inactive); in assay [5], 0.749 (inactive).
